Common to all, as to assay: NCI-60 one-dose screen, 48 h (100 = growth as untreated, 0 = no growth, -100 = all killed)
Conditions in all cases: 10 µM unless noted

In assay [1] the test system is HCT-15 colon.
Assay [2] concerns SNB-75 CNS.
Assay [3] deals with SNB-19 CNS.
The subject of assay [4] is U251 CNS.
Assay [5] relates to PC-3 prostate.
For assay [6], the system named is SK-MEL-5 melanoma.
Assay [7] concerns UACC-62 melanoma.
Assay [8] deals with LOX IMVI melanoma.
The subject of assay [9] is SK-MEL-28 melanoma.
Assay [10] has as its system SK-MEL-2 melanoma.
For assay [11], the system named is EKVX NSCLC.
Assay [12] has as its system SN12C renal.
Assay [13] has as its system TK-10 renal.
Assay [14] deals with ACHN renal.
The subject of assay [15] is CAKI-1 renal.
In assay [16] the test system is CCRF-CEM leukemia.
Assay [17] deals with MOLT-4 leukemia.
Assay [18] concerns UO-31 renal.
Assay [19] deals with A498 renal.
Assay [20] relates to HT29 colon.

Drawing on PubChem BioAssay (NCI), this text covers growth for 8 compounds.

Structures are written as SMILES. The panel holds about 83,000 compounds, 20% with a hit somewhere; the sample as a whole holds those more often.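 Values shown are percent growth following 48 h exposure of cells in 96-well plates to a single concentration of compound; below 10 was considered active.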 Values without a mark were called inactive. Active and inactive are the calls of the source.

On to `Nc1n[nH]c2cccc(C#Cc3cccc(C(=O)Nc4cc(CN5CCOCC5)cc(C(F)(F)F)c4)c3)c12`, for which the growth in assay [1] is 31.8%; in assay [2], 44.1%; in [3], 66.7%; in assay [4], 51%; in assay [5], 36.9%; in [6], 29%. Moreover, the growth in [7] is 11.7%; in assay [8], 7.72% (active); in [9], 14.6%; in [10] it was 4.06% (active); in [11], 60.6%; in [12] it was 39.1%. Also, the growth in [13] is 67.7%; in [14], 27%; in assay [15], 48.8%; in [16], 19.4%; in assay [17], 23.8%.

As for `N#C/C(=C\c1ccccn1)c1nc2cc(Cl)ccc2s1`, the growth in assay [1] was 63.5%; in [2], 8.52% (active); in assay [3] it was 85.9%; in assay [4], 73.8%; in assay [5] it was 44.1%; in assay [6], 83.7%. The growth in assay [7] was 68.1%; in assay [8], 72.7%; in assay [9], 101%; in [10] it was 95.9%; in assay [11], 56%; in assay [12], 64.7%. The growth was 44.3% in [18]; 119% in [13]; 75.8% in assay [14]; 66.5% in assay [15]; 64.6% in [19]; 63.9% in [16]. Moreover, the growth in [17] was 75.6%.

`COc1cc(C2C3=C(COC3=O)N(CCO)c3cc4c(cc32)CCC4)cc(OC)c1OC` (centres undefined): the growth in [20] is 2.19% (active); in assay [2], 61.3%; in [3], -12.9% (active); in [4] it was 7.16% (active); in assay [5], 21.3%; in assay [6], -60.3% (active). In addition, the growth was 31.2% in [7]; 21.6% in assay [8]; 54.3% in [9]; 6.85% (active) in [10]; 29.6% in [11]; 23.9% in assay [12]. Also, the growth is 31.9% in assay [18]; 55.3% in assay [13]; 26.1% in assay [14]; 28.7% in assay [15]; -20.4% (active) in [19].

In the case of `Cc1cc2cc3ccc(N(C)C)cc3nc2cc1N`, the growth in assay [20] was -37.3% (active); in assay [2], -11.5% (active); in assay [3], -4.5% (active); in assay [4], -2.3% (active); in assay [5] it was 12.7%; in assay [6], -0.276% (active). The growth is -27.5% (active) in assay [7]; -53.7% (active) in assay [8]; -68.5% (active) in assay [9]; -20.2% (active) in [10]; -7.41% (active) in assay [11]; -26% (active) in assay [12]. Also, the growth in assay [18] was 19.1%; in [13] it was 9.89% (active); in assay [14] it was 0.143% (active); in [15], 30.5%; in assay [19] it was -2.05% (active); in assay [16], 5.51% (active).

On to `COc1cc2c(c(O)c1Cl)C(=O)c1c(O)cc(C[C@H](C)O)cc1[C@H]2[C@H]1c2cc(C[C@H](C)O)cc(O)c2C(=O)c2c1cc(OC)c(Cl)c2O`, for which the growth in [1] is 8.82% (active); in assay [2], -3.83% (active); in assay [3] it was 18%; in assay [4], 8.26% (active); in assay [5], 16.7%; in assay [6] it was -65.7% (active). The growth in assay [7] is 0.814% (active); in assay [8], 7.32% (active); in assay [9], 38.2%; in [10], -31.6% (active); in assay [11] it was 13.5%; in [12], 8.13% (active). Besides, the growth was 2.84% (active) in [18]; 31.8% in [13]; -5.77% (active) in assay [14]; 8.67% (active) in assay [15]; 18.6% in assay [16]; 14.9% in assay [17].

Consider `Cc1nnc2c(Cc3ccccc3)nc3ccccc3n12`, for which the growth in [1] was 106%; in [2], 78.1%; in [3], 103%; in assay [4] it was 101%; in assay [5], 104%; in assay [6] it was 97.6%. In addition, the growth was 100% in assay [7]; 92.4% in assay [8]; 103% in assay [9]; 110% in [10]; 90.9% in assay [11]; 99.6% in assay [12]. For the same compound, the growth in assay [18] was 90.8%; in assay [13] it was 101%; in assay [14] it was 100%; in [15], 88.3%; in assay [19], 90.6%; in [16], 91.1%. For the same compound, the growth in assay [17] was 91.2%.

As to `COc1ccc(C(=O)Cn2c(C(=O)c3ccccc3)nc3ccccc32)cc1`, the growth was 18.6% in assay [1]; -8.26% (active) in [2]; 55.2% in assay [3]; 25.1% in assay [4]; 29.7% in [5]; -1.14% (active) in assay [6]. Also, the growth is 15.7% in [7]; 43.8% in assay [8]; 94.2% in assay [9]; 64.2% in assay [10]; 71.2% in [11]; 43% in assay [12]. Moreover, the growth in assay [18] is 32.7%; in assay [13], 59.6%; in [14], 46.1%; in assay [15], 24%; in assay [19], 46.8%; in assay [17], 7.92% (active).

As to `CCCCN1C=CCN(CCCC)C1`, the growth is 90.2% in assay [1]; 66.8% in assay [2]; 31.1% in [3]; 22.4% in assay [4]; 32.4% in [5]; -6.08% (active) in assay [6]. The growth is 24.5% in assay [7]; 68.8% in [8]; 40% in [9]; 24.4% in [10]; 47.5% in [11]; 34.8% in assay [12]. For the same compound, the growth is 74.6% in assay [18]; 56.8% in assay [13]; 98.1% in [14]; 86% in assay [15]; 78.4% in assay [19]; 87.2% in assay [16].
